Measured values from PubChem BioAssay (NCI).
About 79,000 compounds went through this panel and 15% of them were active in at least one assay; those are over-represented in the sample as a whole. Cut-off read from the data, not from the text of the source: active = growth inhibition above about 70%; inactive = the rest.

Tests used:
[1] = NCI Yeast Anticancer Drug Screen. Data for the rad50 strain (AID 155);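 note: 0% = growth of vehicle-only cultures of the same strain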; conditions: S. cerevisiae rad50 strain growth inhibition; at 50.0 µM; stronger effect = higher value
In short: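 Vehicle-treated cultures provide the reference for the growth inhibition reported for compound-exposed, repair-deficient yeast.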

[2] = NCI Yeast Anticancer Drug Screen. Data for the mec2-1 strain (AID 157); conditions: S. cerevisiae mec2-1 strain, at 50.0 µM, stronger effect = higher value
In short: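 mec2-1 yeast strain, carrying an alteration in DNA damage repair or cell cycle control, was exposed to compounds; growth inhibition was measured relative to vehicle-treated controls.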

[3] = NCI Yeast Anticancer Drug Screen. Data for the sgs1 mgt1 strain (AID 161);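 note: 0% = growth of cultures given vehicle only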; conditions: S. cerevisiae sgs1 mgt1 strain, at 50.0 µM, stronger effect = higher value
In short: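 This yeast growth screen uses a strain with defined DNA-repair lesions; compound-treated growth is compared with vehicle-treated growth.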

[4] = NCI Yeast Anticancer Drug Screen. Data for the cln2 rad14 strain (AID 165);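 note: 0% = growth equal to vehicle treated cultures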; conditions: S. cerevisiae cln2 rad14 strain, at 50.0 µM, stronger effect = higher value
In short: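 Yeast carrying cln2 and rad14 alterations (cell cycle control and DNA damage repair) were exposed to compounds. Growth inhibition was measured against vehicle-treated controls.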

[5] = NCI Yeast Anticancer Drug Screen. Data for the bub3 strain (AID 167); conditions: S. cerevisiae bub3 mutant strain, at 50.0 µM, stronger effect = higher value
In short: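 Mutant yeast screening strain plus compound; vehicle-treated cultures serve as the 0% inhibition reference.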

[6] = NCI Yeast Anticancer Drug Screen. Data for the mlh1 rad18 strain (AID 175); conditions: S. cerevisiae mlh1 rad18 strain growth inhibition; at 50.0 µM; stronger effect = higher value
In short: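 Growth inhibition of the yeast strain was measured after compound exposure and expressed relative to vehicle-treated controls. The strain carries defined defects in DNA damage repair.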

Measured: growth inhibition

Cn1cc2c(=O)n(OS(=O)(=O)c3ccccc3)c(=O)[nH]c2n1
inactive: [1] 12.8% | [2] -11.8% | [3] -4.55% | [4] -4.4% | [5] -5.2% | [6] 8.8%

NC(=O)C1C2CC3C(C2O)C31C(N)=O (stereo unspecified)
inactive: [1] -13.1% | [2] -4% | [3] -14% | [4] -30.1% | [5] -12.9% | [6] -28.7%

O=C1c2cc3c(cc2CC12Cc1ccc4c(c1C2=O)CCCC4)CCCC3 (stereo unspecified)
inactive: [1] -3.15% | [2] -4.15% | [3] -10.4% | [4] 3.6% | [5] 7.35% | [6] 9.8%

Nc1nc(-c2ccccc2)c(Cl)c(-c2cc(Cl)ccc2O)n1
inactive: [1] -1.45% | [2] -1.3% | [3] -10.4% | [4] 25.3% | [5] 4.25% | [6] 2.7%

Cc1ccc(S(=O)(=O)c2ccc(C(=O)O)cc2)cc1
inactive: [1] 8.1% | [2] 10.4% | [3] 10.8% | [4] -6.05% | [5] 4.05% | [6] 17%

COc1ccc(C(O)c2ccc(C)cc2)cc1 (stereo unspecified)
inactive: [1] -14.1% | [2] -4.2% | [3] -43% | [4] -27.6% | [5] -27.4% | [6] -17.3%

O=C(O)C(C(=O)O)C(c1ccccc1)c1ccccc1Br (stereo unspecified)
inactive: [1] 5.15% | [2] 17.1% | [3] 28.1% | [4] -184% | [5] 23.9% | [6] 29.5%

CN(C)C(=O)Sc1nnc(C(C)(C)C)o1
inactive: [1] -4.35% | [2] -5.9% | [3] -7.3% | [4] -23.4% | [5] 1.7% | [6] 4.2%

COC1OC(COC(=O)c2ccccc2)C(OC(=O)c2ccccc2)C(OC(=O)c2ccccc2)C1OC(=O)c1ccccc1 (stereo unspecified)
inactive: [1] -1.3% | [2] -30.8% | [3] -13.6% | [4] -9.4% | [5] -29.8% | [6] -14.8%

CCC12OC3(CC)C4C(=O)OC1C1(CC)OC4(CC)C3C(=O)OC21
inactive: [1] -13.7% | [2] -5.6% | [3] 4.85% | [4] -5.75% | [5] 0.8% | [6] 13.3%

N#Cc1cc2c(cc1C#N)SCCSCCCSCCS2
inactive: [1] 1.2% | [2] 5% | [3] 1.05% | [4] 22.4% | [5] 6% | [6] -24.8%

COC(=O)C(O)(C(=O)OC)C1=C(N)C(=O)c2ccccc2C1=O
inactive: [1] 28.9% | [2] 17.1% | [3] 17.8% | [4] -5.4% | [5] 40.8% | [6] 28.3%

CN(C)c1cc[n+](-c2c([O-])c3ccccc3n(-c3ccccc3)c2=O)cc1
inactive: [1] 20.1% | [2] 6.1% | [3] 14.2% | [4] 12.7% | [5] 4.8% | [6] 21%

COc1ccc(-c2nnc(-c3ccc(OC)cc3)o2)cc1
inactive: [1] 20.1% | [2] -2.85% | [3] 16.5% | [4] 0.2% | [5] 1.15% | [6] -7.95%

Clc1ccc(CCn2cncn2)cc1
inactive: [1] -15.6% | [2] -11.9% | [3] -44.9% | [4] -11.7% | [5] -22.6% | [6] -18.8%

CCCCSCC(NC(=O)/C=C/c1c(C)[nH]c(=O)[nH]c1=O)C(=O)OC (stereo unspecified)
inactive: [1] 16.1% | [2] 20.2% | [3] 31.2% | [4] 22.4% | [5] 7.7% | [6] 28.6%

COc1ccc(-c2c(C#N)c(N)nc(C)c2-c2ccccc2)cc1
inactive: [1] -26.4% | [2] -10.8% | [3] -6.85% | [4] -24.6% | [5] -5.65% | [6] 16.9%

CC1OC(c2ccc3c(c2O)C(=O)C2=C(C3=O)C3(O)C(=O)CC(C)(O)CC3(O)C=C2)CC(O)C1O (stereo unspecified)
inactive: [1] -19.2% | [2] -23.1% | [3] -19.4% | [4] -8.1% | [5] -21.8% | [6] -5.5%

C=C(C)COc1ccc(C)cc1Br
inactive: [1] -4.05% | [2] -4.05% | [3] 0% | [4] -51.8% | [5] 7.1% | [6] -13%

Nc1nc2c(=O)[nH]c(=O)[nH]c2n1C1OC(CO)C(O)C1O (stereo unspecified)
inactive: [1] 4.7% | [2] -3.9% | [3] 0.35% | [4] 4.9% | [5] 14.2% | [6] -6.1%

CCCCCc1c(C)nc(N)[nH]c1=O
inactive: [1] -3.95% | [2] 0.7% | [3] 1.2% | [4] -40% | [5] -15.4% | [6] -5.45%

CC[n+]1cc([N+](=O)[O-])ccc1Cl
inactive: [1] 17.5% | [2] 14.5% | [3] 13.6% | [4] 15.9% | [5] 12.4% | [6] 20.2%

N#CNc1nc(N)cc(N)n1
inactive: [1] 2.25% | [2] 9.35% | [3] -1.5% | [4] -5.85% | [5] -1% | [6] -4.6%

CCOC(=O)C1C=CC(C)N(C(=O)OCC)N1C(=O)OCC (stereo unspecified)
inactive: [1] 0.35% | [2] 2.45% | [3] 7.5% | [4] -2.3% | [5] 49.9% | [6] -13.7%

Brc1ccc2oc3ccccc3c2c1
inactive: [1] 24.4% | [2] -2.45% | [3] 18.4% | [4] -5.5% | [5] 6.75% | [6] 24.8%

C/C=C/C(=O)OCCC#N
inactive: [1] -27.1% | [2] -2.3% | [3] 3.7% | [4] 14.7% | [5] -17.1% | [6] -8.85%

[O-][n+]1c2ccccc2nn1-c1ccccc1
inactive: [1] -9.1% | [2] -4.25% | [3] -2.65% | [4] -21.4% | [5] -7.2% | [6] -13.8%

CS(=O)(=O)OCCC(O)COS(C)(=O)=O (stereo unspecified)
inactive: [1] -7.55% | [2] -7.25% | [3] 9.45% | [4] -55% | [5] -12.5% | [6] 4.1%

O=C(NC1CCCCC1)Oc1ccc[nH]c1=O
inactive: [1] -14.8% | [2] -16.8% | [3] -13.6% | [4] -26.9% | [5] 2.25% | [6] -1.25%

CCOP(=O)(CCCCCCP(=O)(OCC)OCC)OCC
inactive: [1] 30.4% | [2] 18.4% | [3] -0.2% | [4] -31.1% | [5] 8.45% | [6] 32.9%

O=C1NC(=O)C(CCBr)N1 (stereo unspecified)
inactive: [1] -21.1% | [2] -6.85% | [3] -10.3% | [4] -3.8% | [5] -13.8% | [6] 5.7%

NNc1cccc(Cl)n1
inactive: [1] 6.65% | [2] -4.7% | [3] -5.5% | [4] 17.6% | [5] -9.8% | [6] 8.05%

Cc1ccc(NC(=O)Oc2ccccn2)cc1
inactive: [1] -9.7% | [2] -30.5% | [3] -8.05% | [4] -4.4% | [5] -0.35% | [6] -6.25%

Cc1ccc(S(=O)(=O)Oc2ccc(-c3ccc([N+](=O)[O-])cc3)cc2)cc1
inactive: [1] 1.5% | [2] 19.2% | [3] 15.4% | [4] -6.9% | [5] -1.8% | [6] 7.05%

COC(=O)c1ccc(Cl)cc1OCC(=O)Nc1ccccc1
inactive: [1] -29.1% | [2] -0.55% | [3] -12.2% | [4] -27.7% | [5] -4.6% | [6] -3.65%

CC(=O)Nc1ncc(Br)s1
inactive: [1] 6.75% | [2] 6.05% | [3] -18.4% | [4] -13.8% | [5] -9.4% | [6] 5.3%

COS(=O)c1cc(Cl)cc(Cl)c1O (stereo unspecified)
inactive: [1] -0.6% | [2] 4.55% | [3] -10.7% | [4] -28.2% | [5] -0.85% | [6] 2.25%

CCCCCCCCCCCCOc1ccc(F)cc1C
inactive: [1] 6% | [2] -1.15% | [3] 0.45% | [4] 4.6% | [5] 10.7% | [6] 13.4%

COC(=O)C(OC)(OC)C(O)c1ccccc1 (stereo unspecified)
inactive: [1] 34.4% | [2] 4.6% | [3] 49% | [4] 4.95% | [5] -9.35% | [6] 6.8%

[Cl][Mn][Cl]
inactive: [1] 10.2% | [2] 6.4% | [3] 17.4% | [4] -7.15% | [5] -4.75% | [6] -0.15%

CCCCCCCCCc1ccc(OC(=O)CCC)cc1
inactive: [1] 2.4% | [2] -22.6% | [3] -15.1% | [4] -50% | [5] -2.95% | [6] 20.7%
